Measured values reported in PubChem BioAssay (NCATS).
Where “and” joins values, the source holds several entries; their conditions need not be identical. Identical values can stand only once. Inconclusive results are not listed. Entries that show only a call come without a potency. Some structures have more than one record in an assay (separate samples or runs), and their calls can disagree. Calls of active or inactive are those of the source. Calls come from the whole dose curve; as a rule, active = well fitted inhibition curve with a large enough effect; inconclusive = small, poorly fitted or top-dose-only effect; inactive = no such curve, though single readings can be large or run the other way.

What follows are compounds tested against M-phase phosphoprotein 8 (Homo sapiens) (UniProt Q99549) (assay: qHTS Validation Assay for Inhibitors for MPP8 Chromodomain Interactions with Methylated Histone Tails (AID 488949; note: nearly all actives have a fitted effect of over 55% in size; for activity change, negative = inhibition: top concentration of the series differs between compounds)). Settings: AlphaScreen MPP8 binding to H3K9me3 peptide; series mostly up to 57.1 µM; activity change, negative = inhibition: at the top concentration.
Chain of M-phase phosphoprotein 8 (Homo sapiens) (Q99549 whole entry, looked up): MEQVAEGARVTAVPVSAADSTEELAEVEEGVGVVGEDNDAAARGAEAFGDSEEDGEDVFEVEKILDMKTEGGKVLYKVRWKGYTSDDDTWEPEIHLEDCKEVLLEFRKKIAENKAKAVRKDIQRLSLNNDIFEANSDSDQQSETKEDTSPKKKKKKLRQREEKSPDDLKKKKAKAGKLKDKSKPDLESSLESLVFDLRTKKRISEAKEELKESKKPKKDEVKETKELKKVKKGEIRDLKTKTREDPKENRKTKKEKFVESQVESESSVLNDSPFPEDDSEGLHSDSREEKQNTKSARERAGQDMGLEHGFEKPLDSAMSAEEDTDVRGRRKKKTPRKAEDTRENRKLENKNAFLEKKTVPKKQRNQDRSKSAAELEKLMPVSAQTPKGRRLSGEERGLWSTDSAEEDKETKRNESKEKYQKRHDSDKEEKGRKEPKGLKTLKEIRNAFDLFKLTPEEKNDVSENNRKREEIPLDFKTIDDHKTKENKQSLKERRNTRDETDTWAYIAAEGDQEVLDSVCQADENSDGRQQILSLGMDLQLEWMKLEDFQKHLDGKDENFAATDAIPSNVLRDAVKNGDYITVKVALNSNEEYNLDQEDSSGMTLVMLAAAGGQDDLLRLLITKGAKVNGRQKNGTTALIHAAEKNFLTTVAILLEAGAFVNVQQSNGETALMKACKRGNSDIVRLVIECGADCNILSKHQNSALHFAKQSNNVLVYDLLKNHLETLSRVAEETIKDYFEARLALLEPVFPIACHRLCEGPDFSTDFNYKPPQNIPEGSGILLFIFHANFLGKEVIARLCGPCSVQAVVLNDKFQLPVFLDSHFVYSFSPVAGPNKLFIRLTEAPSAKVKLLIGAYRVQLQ
From the text: As our understanding of epigenetics expands, it is becoming clear that players in this field are potential targets for drug development. This area of epigenetic therapy has established applications for the treatment of cancer and neurological diseases. We have been involved in this field for a number of years and have performed high-throughput screens to identify the first small molecule inhibitors of protein methyltransferases. These methyltransferases target multiple substrates, and thus regulate many arms of an epigenetic pathway. The methylation of different substrates often generates docking sites for effector proteins that harbor binding domains (chromo, tudor, PHD, MBT and ANK repeats). It has been proposed that the binding sites generated for different proteins by these post-translational modifcations mediate downstream effects on chromatin. Consistent with this theory, di- and tri-methylation of histone H3K9 facilitates the binding of heterochromatin protein HP1. The HP1 protein harbors a chromodomain that is responsible for the methyl-dependent interaction between HP1 and lysine 9 of histone H3. HP1 was first described in flies as a heterochromatin associated protein that can regulate gene silencing. It harbors a chromodomain that binds H3K9me3. In addition, it harbors a chromoshadow domain that interacts with a large number of proteins that are involved in heterochromatin formation and gene repression. There are three highly related HP1 isoforms. All three variants are associated with pericentric heterochromatin and it is not clear whether they have specific or redundant functions. MPP8 is also involved in the repression of gene in euchromatic regions (unpublished data) and like HP1 its chromodomain binds H3K9me3. MPP8 harbors an ankyrin repeat region that is likely involved in binding and recruiting interacting proteins with transcriptional repressive function, much like the chromoshadow domain of HP1 does. We hypothesize that by inhibiting specific protein-protein interactions we will be able to develop compounds that block a single arm of an epigenetic pathway. The specificity attained by blocking a single protein-protein interaction will be far greater than that attained by blocking the enzyme that regulates one of many interactions. Low-affinity protein-protein interactions (Kd in the single- to double-digit micromolar range) such as those discussed here have been very difficult to assay by traditional techniques such as fluorescence polarization or fluorescence resonance energy transfer. We have developed a sensitive chemiluminescence-based assay (Quinn, et al. 2009), which serves as the starting point for this project. The following is a validation assay to identify lead compounds that can block methyl-dependent protein-protein interactions (specifically MPP8), which can be used as probes to analyze these methyl-driven interactions and perhaps even developed into targeted epigenetic therapies. Assay Provider: Mark T. Bedford, MD Anderson Screening Center PI: Austin, C.P. Screening Center: NIH Chemical Genomics Center [NCGC]
To each well, 2 uL of MPP8 protein (final 50 nM) and 1 uL biotinylated histone peptide trimethylated at Lys9 [b-H3(1-18)K9me3] (final 50 nM) was added in 1x PBS buffer, pH 7.4, containing 0.01% Tween-20 using a nanoliter dispenser. Formation of a protein-peptide complex proceeded at room temperature for 30 min. A Kalypsys pin-tool was employed to transfer 23 nL of library compound solution in DMSO to each well. Aurintricarboxylic acid (ATA) was used as an intraplate control with a 12-point titration in duplicate. Following a 30 min incubation of the protein-peptide complex with compounds at room temperature, a mixture of 40 ug/mL each streptavidin-coated donor and nickel chelate acceptor AlphaScreen beads (final 10 ug/mL) was added in a 1 uL dispense for a final volume of 4 uL. Plates were incubated protected from the light for 30 min at room temperature. […]
Potency is the fitted concentration of half-maximal effect.

| SMILES | activity change, negative = inhibition | Potency |
| --- | --- | --- |
| N[C@@H](Cn1ccc(=O)[nH]c1=O)C(=O)O | 4.05% (inactive) | – |
| N[C@@H](Cn1oc(=O)[nH]c1=O)C(=O)O | – | inactive |
| C[C@H](N)CN1CCc2ccc(Br)cc21 | 3.39% (inactive) | – |
| C[N+](C)(C)CC#CCN1CCCC1=O | -12.3% [at 114 µM] (inactive) | – |
| C=CCN1CC[C@]23c4c5ccc(O)c4O[C@H]2/C(=N/NC(=O)c2ccccc2)CC[C@@]3(O)[C@H]1C5 | – | inactive |
| CC(N)[C@H](O)c1ccc(O)c(O)c1 (stereo not given in full) | – | 29.9 µM (active) |
| Oc1ccc2c3c1O[C@H]1c4[nH]c5ccccc5c4C[C@@]4(O)C(C2)N(CC2CC2)CCC314 (stereo not given in full) | 9.67% (inactive) | – |
| CC1OC1P(=O)(O)O (stereo not given) | – | inactive |
| CNC(=O)OCC[N+](C)(C)C | -8.26% [at 114 µM] (inactive) | – |
| CCCN(CCC)C1CCc2cccc(O)c2C1 (stereo not given) | – | inactive |
| C[N+]1(C)C2CCC1CC(OC(=O)c1c[nH]c3ccccc13)C2 (stereo not given) | – | inactive and 8.44 µM (active) |
| COc1ccc2c(c1)C13CCCCC1C(C2)N(C)CC3 (stereo not given) | – | inactive |
| c1ccc2c(c1)[I+]c1ccccc1-2 | – | inactive |
| CCCCCCC(C)(C)c1ccc([C@@H]2C[C@H](O)CC[C@H]2CCCO)c(O)c1 | 14.2% (inactive) | – |
| Cc1c2ccncc2c(C)c2c1[nH]c1ccccc12 | – | inactive |
| NC(Cc1cc(O)c(O)cc1O)C(=O)O (stereo not given) | – | 501 nM (active) and 474 nM (active) |
| NCC(CP(=O)(O)O)c1ccc(Cl)cc1 (stereo not given) | – | inactive |
| CCCN(CCC)CCc1c[nH]c2ccc(C(N)=O)cc12 | 0.94% (inactive) | – |
| C[N+]1(C)CCN(c2ccccc2)CC1 | -0.574% [at 114 µM] (inactive) | – |
| NC(=O)c1cc(N2CC2)c([N+](=O)[O-])cc1[N+](=O)[O-] | – | inactive |

| SMILES | activity change, negative = inhibition | Potency |
| --- | --- | --- |
| CN1C2CCC1CC(OC(c1ccccc1)c1ccccc1N)C2 (stereo not given) | – | inactive |
| NC(N)=NOCC[C@H](N)C(=O)O | – | inactive |
| O=[N+]([O-])/C=C/c1ccc2c(c1)OCO2 | 2.67% (inactive) | – |
| N#C/C(=C/c1ccc(O)c(O)c1)C(N)=S | – | 13.4 µM (active) |
| CCn1cnc2c(Nc3cccc(Cl)c3)nc(N[C@@H]3CCCC[C@@H]3N)nc21 | – | 39.8 µM (active) and inactive |
| NC(=O)COc1c(F)cc(SCCNS(=O)(=O)c2ccccc2)cc1F | – | inactive |
| COc1cc(CC(C)N)c(OC)cc1I (stereo not given) | – | inactive |
| CCCN(CCC)C1Cc2cc(OC)c(OC)cc2C1 | – | inactive |
| CCCN1CC[C@@H]2c3cc(O)ccc3CC[C@@H]21 | – | inactive |
| NCC(O)c1cc(O)c(O)cc1F (stereo not given) | – | 18.9 µM (active) |
| COc1ccc2[nH]c3c(c2c1)CCNC3 | -3.59% (inactive) | – |
| C[N+]1(C)CCC(OC(=O)C(c2ccccc2)c2ccccc2)CC1 | 13.4% (inactive) | – |
| Cc1o[nH]c(=O)c1CC(N)C(=O)O (stereo not given) | – | inactive |
| O=P(O)(O)C(Cl)(Cl)P(=O)(O)O | -6.44% [at 114 µM] (inactive) | – |
| C[N+]1(C)CCc2cc3c(cc2[C@H]1[C@@H]1OC(=O)c2c1ccc1c2OCO1)OCO3 | 2.59% (inactive) | – |
| CCCN(CCC)CCc1ccc(O)c(O)c1 | – | inactive |
| CNc1ccc2oc(C[C@H]3O[C@@]4(CC[C@H]3C)O[C@H]([C@H](C)C(=O)c3ccc[nH]3)[C@H](C)C[C@H]4C)nc2c1C(=O)O | – | inactive |
| O=[N+]([O-])c1ccc2nc(N3CCNCC3)ccc2c1 | – | inactive |
| CC(C)(O)[C@@H]1C2OC(=O)[C@@H]1[C@]1(O)C[C@H]3O[C@]34C(=O)O[C@H]2[C@]14C (tested in a mixture with another compound) | 0.61% (inactive) | – |
| C/C(O)=C(\C#N)C(=O)Nc1cc(Br)ccc1Br | – | inactive |
